Bioassay records deposited in PubChem by several laboratories.
Only some compounds are listed: those with a hit (about 3.1% of all), similar ones and a draw of the others.
ATG4B inhibitor = ATG4B (human) cysteine protease inhibition. ATG4B cleavage of LC3-PLA2, NBD-HPC fluorescence, 1 h. inhibition, % at 8.33 µM. 340,000 compounds, 0.51% hits; in the data active = inhibition above about 40%
Target sequence (Q9Y4P1 whole entry, looked up): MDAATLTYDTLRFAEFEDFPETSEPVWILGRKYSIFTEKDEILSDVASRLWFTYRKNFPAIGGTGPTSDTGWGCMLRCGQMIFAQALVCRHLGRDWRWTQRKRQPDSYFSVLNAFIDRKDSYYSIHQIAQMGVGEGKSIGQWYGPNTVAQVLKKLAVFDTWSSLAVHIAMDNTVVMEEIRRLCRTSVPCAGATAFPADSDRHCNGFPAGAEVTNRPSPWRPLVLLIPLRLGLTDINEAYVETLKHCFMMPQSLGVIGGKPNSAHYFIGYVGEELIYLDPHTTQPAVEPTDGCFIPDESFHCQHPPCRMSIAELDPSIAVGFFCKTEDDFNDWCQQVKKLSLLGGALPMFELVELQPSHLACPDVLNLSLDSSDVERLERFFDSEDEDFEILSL
PREPL inh = inhibits the human prolyl oligopeptidase-like enzyme | 320,000 compounds, 0.68% hits | recombinant PREPL, fluorescence polarization activity-based probe | inhibition, % at 5.96 µM;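 also: 0% = enzyme with DMSO and 100% = wells lacking enzyme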
MEKK2wt PB1 HTS = raises or lowers MEK5 binding to wildtype human MEKK2 PB1 domain; 290,000 compounds, 1.1% hits; Q9Y2U5; bead flow cytometry, Alexa488-MEK5 binding to MEKK2 WT; actives lie on both sides; AID 1531; binding response (% of control), % at 10 µM; in the data active = binding response below about 67% or above about 130%
MEKK3 PB1 HTS = raises or lowers MEK5 binding to the human MEKK3 PB1 domain | bead-based flow cytometry, Alexa488-MEK5 binding to MEKK3; actives lie on both sides; 0 = blocked by unlabeled MEK5, 100 = vehicle | 290,000 compounds, 1.4% hits | Q99759 | binding response (% of control), % at 10 µM;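 active = binding response more than 3 SD above or below the average of its plate-row segment, actives on both sides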;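 also: Alexa488 bead fluorescence after subtracting the streptavidin-only scavenger bead signal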
MEKK2mut PB1 HTS = signal of MEK5 binding to mutant human MEKK2 PB1 domain; bead flow cytometry, Alexa488-MEK5 binding to MEKK2 mutant; percent response, % at 10 µM; 290,000 compounds, 0.35% hits; AID 1530; in the data active = percent response above about 24%, passing the limit was not always enough
UBC13 inh = blocks human UBC13 polyubiquitin chain formation; P61088; TR-FRET; inhibition, % at 20 µM; 330,000 compounds, 0.47% hits; in the data active = inhibition above about 45%, passing the limit was not always enough
PREPL confirm = confirmation of human PREPL enzyme inhibitors. shares compounds with PREPL inh. recombinant PREPL, fluorescence polarization activity probe. inhibition, % at 5.96 µM. 2,000 compounds, 67% hits. AID 2803;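 also: 0% = protein with DMSO and 100% = wells lacking protein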
Active calls of the source: *; · = no result given. Rule as the data show it, unless noted: active = inhibition above about 43%; inactive = the rest.

SMILES	ATG4B inhibitor	PREPL inh	MEKK2wt PB1 HTS	MEKK3 PB1 HTS	MEKK2mut PB1 HTS	UBC13 inh	PREPL confirm
Cn1c(N)c(C(=O)COC(=O)/C=C/c2cccc(F)c2)c(=O)n(C)c1=O	-11	44*	·	·	·	3	40
Cc1ccc(C2C(C#N)=C(N)Oc3cc(N)ccc32)cc1 (stereo not given)	-4	7	103	100	2	-2	·
Cc1cccc(NC(=O)c2sc3ncn(CC(=O)N4CCN(c5ccccn5)CC4)c(=O)c3c2C)c1	-8	-8	99	101	-3	11	·
CCC(COC)Oc1cc(NCc2ccccc2)c2ncn(C(C)C)c2c1 (stereo not given)	12	52*	·	·	·	1	9
COc1cc(OC)cc(-c2c(-c3cccs3)c3cc(-c4ccc(OCc5ccccc5)cc4)ccc3n2C)c1	1	72*	·	·	·	40	4
Cc1ccc([N+](=O)[O-])c(OCCN2CCCCCC2)c1	2	17	118	104	5	-2	·
Cc1cc2c(N)cccc2nn1	16	68*	95	100	1	-42	11
Cc1ccc2nc(SCC(=O)NCc3ccco3)c(C#N)cc2c1	7	-4	90	98	-1	-1	·
CC1CCC(C(C)C)C(OC(=O)Cn2c(-c3ccc(Cl)cc3)[n+](C)c3ccccc32)C1 (stereo not given)	19	43*	105	98	-3	25	47*
O=C(c1ccc(CNc2c(N3CCCC3)c(=O)c2=O)cc1)N1CC=C(c2ccccc2)CC1	-17	43*	96	96	-3	2	42
Cc1cc(N)ccc1-n1c(C)ccc1C	-2	59*	90	91	-7	-4	11
Cc1ccccc1C(=O)N1CCN(c2ccc(NC(=O)CSc3ccc(Cl)cc3)cc2)CC1	-15	65*	99	97	-2	-10	51*
N#CC1=C(N)OC2=C(C(=O)CCC2)C12C(=O)N1CCCc3cccc2c31 (stereo not given)	-1	-8	101	100	4	4	·
Cc1cc(C(=O)NC2CC(C)(C)Cc3c2cnn3-c2cccc(F)c2)nn1C (stereo not given)	1	-11	105	101	5	-8	·
O=C1NN(c2ccccc2)C(=O)/C1=C\c1cccc(OC(=O)c2cccs2)c1	23	57*	110	106	17	-19	34
COc1cccc(C(=O)NCC(=O)OCC(=O)NC2CCCCC2)c1	0	6	·	·	·	3	·
C=CC(C)(O)CCC=C(C)C (stereo not given)	-2	7	·	·	·	6	·
O=C(CCC1N=C2c3ccccc3N=C(SCc3ccc(F)cc3)N2C1=O)NCc1ccco1 (stereo not given)	-6	31	98	101	0	6	·
Cc1nc2c(O)cccc2cc1CO	-8	21	97	97	5	-3	·
COc1cc(-c2nnc3sc(Cc4ccc(Cl)cc4)nn23)cc(OC)c1OC	-3	54*	·	·	·	23	52*
NC(=NC(=O)c1ccccc1)N1CCN(C(c2ccccc2)c2ccccc2)CC1	-4	3	91	94	-14	3	·
O=C(Cc1c(F)cccc1Cl)NNC(=O)c1ccncc1	-57	15	·	·	·	-2	·
O=c1c2ccccc2c(C=NCCCN2CCOCC2)c(O)n1Cc1ccc2c(c1)OCO2	-4	44*	110	98	3	21	27
CC(NC(=O)COC(=O)c1ccc2c(=O)n3c(nc2c1)CCCCC3)c1ccccc1 (stereo not given)	-2	-3	·	·	·	4	·
